RXFP1 agonist – activates the human relaxin receptor RXFP1 | Q9HBX9 | HEK293T-RXFP1 cAMP TR-FRET, 30 min; response scale: percent of porcine relaxin response, buffer zero | Potency, µM (highest dose often 57.5 µM), inactives show at the highest dose activation, hits mostly activators | 0.3% of 370,000 active; note: potency is the fitted concentration of half-maximal effect; % is set by controls: 0 for no effect and ±100 for the full control effect; nearly all actives have a fitted effect of over 60% in size
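Agonist response is measured as cAMP accumulation in an RXFP1-transfected HEK293T line under PDE4 inhibition. Values are scaled between buffer-only and 29 nM porcine relaxin, and EC50s come from standard Hill equation fits.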
gsp antag – antagonizes gsp, the McCune-Albright syndrome mutation; gsp-mutant cells, cAMP HTRF, 30 min; Potency, µM (series often up to 76.9 µM), for inactives: at the highest dose activity change, negative = inhibition, hits mostly inhibitors; 0.4% of 340,000 active; calls by dose curve; cell line not stated here;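 note: intracellular cAMP measured with PDE inhibitor Ro 20-1724 present during compound exposure; potency is the fitted concentration of half-maximal effect; % is set by controls: 0 for no effect and ±100 for the full control effect; nearly all actives have a fitted effect of over 65% in size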
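Cells, 2000/well, grown 16–24 h in DMEM 10% FBS with 0.5 mg/ml G418, then compounds plus […] (300 uM addition stock), 30 min at 37C. cAMP read by HTRF (cAMP-d2 and anti-cAMP antibody-K in lysis buffer) after 30 min RT.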
a7 integrin act – activators of alpha7 integrin expression for muscular dystrophy. alpha7betagal myoblasts, beta-gal FDG fluorescence, 48 h. Potency, µM (titrated, usually from 38.3 µM), without a hit: at the highest dose activation, most hits filed as activators. 0.064% of 350,000 active;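 note: potency is the fitted concentration of half-maximal effect; 100% = response of the positive control SU9516; nearly all actives have a fitted effect of over 60% in size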
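alpha7betagal+/- myoblasts (passage 13, 250/well) treated 48 h at 37C with compounds at 1:260 dilution of DMSO stock. Lysed, then beta-galactosidase activity read as FDG fluorescence (ex 480/em 540) after 30 min, with pre-read for autofluorescence.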
gsp agonist – gsp mutant agonism. gsp mutant cells, cAMP HTRF, 30 min. Potency, µM (series often up to 76.9 µM), without a hit: at the top dose activation (cAMP increase), most hits filed as activators. 0.13% of 340,000 active. AID 624287; active = well fitted activation curve with a large enough effect; inconclusive = small, poorly fitted or top-dose-only effect, or another doubt; inactive = no such curve, though single readings can be large or run the other way; cell line not stated here;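 note: phosphodiesterase inhibitor Ro 20-1724 added with compounds to block cAMP breakdown; potency is the fitted concentration of half-maximal effect; nearly all actives have a fitted effect of over 60% in size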
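Cells stably selected in G418 were plated at 2000/well, grown 16-24 hr, then given compounds in DMSO with the PDE inhibitor […] (300 uM solution added) for 30 min at 37C; cAMP was read by HTRF.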
S-ASM inh – blocks human secretory acid sphingomyelinase; P17405; Potency, µM (titrated, usually from 57.5 µM), for inactives: at the top dose activity change, negative = inhibition, most hits filed as inhibitors; 0.006% of 340,000 active; placental ASM, HMU-PC fluorogenic substrate, 60 min; note: potency is the fitted concentration of half-maximal effect
Target sequence (P17405 47-631 limits assumed): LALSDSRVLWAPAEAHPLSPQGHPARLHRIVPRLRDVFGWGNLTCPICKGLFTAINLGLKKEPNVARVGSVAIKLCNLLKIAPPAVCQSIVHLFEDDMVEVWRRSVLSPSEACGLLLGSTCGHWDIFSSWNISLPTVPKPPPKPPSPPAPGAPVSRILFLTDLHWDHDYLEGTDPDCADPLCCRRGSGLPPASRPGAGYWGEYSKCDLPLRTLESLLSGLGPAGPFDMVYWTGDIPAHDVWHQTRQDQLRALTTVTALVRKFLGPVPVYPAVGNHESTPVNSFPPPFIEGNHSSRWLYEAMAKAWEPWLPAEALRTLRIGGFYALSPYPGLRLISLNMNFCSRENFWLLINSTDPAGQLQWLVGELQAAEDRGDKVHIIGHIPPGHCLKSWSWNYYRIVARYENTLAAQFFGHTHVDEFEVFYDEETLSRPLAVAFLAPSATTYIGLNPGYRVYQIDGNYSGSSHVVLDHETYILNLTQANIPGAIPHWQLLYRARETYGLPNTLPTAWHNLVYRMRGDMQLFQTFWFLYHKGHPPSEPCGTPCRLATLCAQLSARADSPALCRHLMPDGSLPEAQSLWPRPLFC
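Human placenta-derived ASM enzyme was preincubated with compound for 10 minutes at room temperature, then given fluorogenic substrate HMU-PC0 (9 uM final) for 60 minutes at 37 °C; a pH 10 stop preceded fluorescence reading at Ex 386/Em 447 nm.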
RXFP1 antag – antagonists of human relaxin receptor RXFP1; activity change, negative = inhibition, % at 57.5 µM; HEK293-RXFP1, relaxin-stimulated cAMP HTRF, 30 min; active compounds read low; 0.59% of 350,000 active; AID 1259400;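 active = activity change of -60% or lower, but not beyond a set lower limit; inconclusive = change between -60% and -40%, or beyond the set limit; inactive = change above -40%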; note: % is set by controls: 0 for no effect and ±100 for the full control effect
* marks the source's active call; other numbers are inactive results; ? = inconclusive; . = not tested or not shown; [ ] = dose if it differs, or a comment. Shown are actives, neighbours in structure and some others; about 1.1% of the full set was active somewhere. Unless noted, calls come from the whole dose curve; as a rule, active = well fitted curve in the direction sought with a large enough effect; inconclusive = small, poorly fitted or top-dose-only effect, or another doubt; inactive = no such curve, though single readings can be large; an effect the other way counts as inactive or inconclusive.

SMILES | RXFP1 agonist | gsp antag | a7 integrin act | gsp agonist | S-ASM inh | RXFP1 antag
Clc1ccc(Nc2nnc(Cc3ccncc3)c3ccccc23)cc1 | . | . | . | . | . | -22.2
CC(C)c1ccc(NC(=O)c2snc3ccc(Cl)cc23)cc1 | -2.2% | 28.2µM* | -31.5% | 17.6% | -23.3% | -3.9
CCOc1ccc(-n2c(C)c3c(C)nnc(C)c3c2C)cc1 | . | . | -35.7% | -4.0% | . | 4.4
CCOC(=O)c1c(NC(=O)C2CC(Cl)=CCC2C(=O)O)sc2c1CC(C)(C)OC2 (centres undefined) | 5.0% | 14.1µM* | -23.9% | 22.8%[15.4 µM] | -3.2% | -6.0
O=C(Nc1ccc(-c2cn3ccsc3n2)cc1)C1COc2ccccc2O1 (centres undefined) | 0.6% | 39.8µM* | 19.3% | -29.0% | -9.7% | -23.5
C/C(=C1\CCOC(=O)S1)N(C=O)Cc1cnc(C)nc1N | . | . | . | . | . | 3.5
CC(C)Cc1ccc(C(C)C(=O)OCc2ccccn2)cc1 (centres undefined) | . | . | . | . | . | -31.8
N#CC(C#N)=NNc1ccc(S(=O)(=O)N2CCCCC2)cc1 | -1.0% | 25.1µM* | -22.1% | 5.9% | -14.0% | -35.6
Clc1ccccc1Cn1cccc1C1=NC(Cc2ccccc2)CO1 (centres undefined) | 0.5% | . | . | . | . | .
Cc1nnnn1/C(=C\c1ccccc1)C(=O)OCC(=O)Nc1cccc(S(=O)(=O)N(C)C)c1 | -0.5% | ? | -20.9% | 34.4% | 1.2% | ?
Cc1cccc(NC(=O)/C(C#N)=C\c2cc(C)n(-c3ccc(C(=O)O)cc3)c2C)c1 | -0.5% | 25.1µM* | -27.7% | 5.0% | 50.3% | -34.5
CC1OC(OC2C(CO)OC(OCC3OC(OC(=O)[C@@]45CCC(C)(C)C[C@@H]4C4=CC[C@@H]6[C@@]7(C)CCC(OC8OCC(O)C(O)C8OC8OC(C)C(O)C(O)C8O)[C@@](C)(CO)C7CC[C@@]6(C)[C@]4(C)CC5)C(O)C(O)C3O)C(O)C2O)C(O)C(O)C1O (some centres undefined) | . | 39.8µM* | . | . | -4.1% | .
COc1cc([N+](=O)[O-])ccc1NC(=O)COC(=O)c1n[nH]c2ccccc12 | 4.1% | 39.8µM* | -15.9% | 8.2%[15.4 µM] | -9.2% | 2.4
CCSc1ccccc1C(=O)Nc1ccc([N+](=O)[O-])cc1OC | 0.3% | 39.8µM* | 28.2% | -6.9% | -6.0% | 6.0
Cc1ccc(NC(=O)CSc2nc(-c3ccco3)cc(C(F)(F)F)n2)cc1 | 12.1% | . | . | . | . | .
COCCNC(=O)c1cn(C)c2ccc(S(=O)(=O)N(C)C3CCCCC3)cc2c1=O | 0.8% | 11.2µM* | -16.1% | -14.9% | -4.0% | .
CSc1nc(N)nc(SCC(=O)Nc2cccc(F)c2)c1C#N | 16.1% | 28.2µM* | -29.1% | -1.5% | -11.0% | -5.9
CCOC(=O)c1c(NC(=O)C(C)OC(=O)C2=COCCO2)sc2c1CCCC2 (centres undefined) | -1.3% | 22.4µM* | -25.0% | -15.6% | -6.2% | -15.2
CC(NCC(=O)NC(=O)NC1CCCC1)c1ccc(Cl)cc1Cl (centres undefined) | -2.1% | 9.9% | 10.5% | 9.5% | -2.8% | -63.3*
Cc1ccc(Oc2ccc3c(c2)C(=O)N(c2ccc(S(=O)(=O)Nc4nccs4)cc2)C3=O)cc1 | 0.2% | ? | 4.2% | 37.9% | -7.4% | -106.7*
Cc1ccc2c(c1)c(C)c(C)n2CC(O)CN1CCCCC1C (centres undefined) | 0.1% | 6.4% | -12.9% | -40.1% | -7.5% | .
Cc1ccc2c(=O)cc(C(=O)N(Cc3ccc(C(C)(C)C)cc3)C3CCS(=O)(=O)C3)oc2c1 (centres undefined) | -1.1% | . | . | . | . | -14.2
COCCCNCCCCOc1ccc(OCc2ccccc2)cc1 | 0.5% | -5.2% | -64.5% | -40.1% | -3.6% | -27.7
CC(C)OCCCNC(=O)C1CCN(S(=O)(=O)c2ccc3nc4c(c(C(=O)O)c3c2)CCCCC4)CC1 | 5.5% | 7.0% | 22.0% | 19.3% | 0.3% | 16.1
O=[N+]([O-])c1ccccc1OCCCOc1cccc2cccnc12 | -2.5% | -1.2% | -18.0% | -54.9% | -2.1% | -9.1
SMILES | RXFP1 agonist | gsp antag | a7 integrin act | gsp agonist | S-ASM inh | RXFP1 antag
COc1ccc(NC(=O)Cn2c(=O)n(-c3ccccc3)c(=O)c3c4c(sc32)CCCC4)cc1 | 0.6% | . | . | . | . | .
Cc1cc(=O)n2nc(N3CCCC3C(=O)Nc3cccc(F)c3)sc2n1 (centres undefined) | ? | 8.2% | -8.2% | ? | 4.9% | 0.3
CCOc1ccc(-n2cc(-c3ccc(OC)c(OC)c3)[nH]c2=S)cc1 | 3.6% | -16.4% | -33.6% | 29.2% | -10.2% | -76.2*
Cc1c(N)cccc1C(F)(F)F | . | . | . | . | . | -9.2
NC(=O)COCCN1CCN(C(c2ccccc2)c2ccc(Cl)cc2)CC1 (centres undefined) | . | . | . | . | . | -3.7
Cn1c(CNC(=O)c2ccco2)nnc1SCC(=O)N1CCN(c2ccccc2F)CC1 | -2.5% | 2.3% | 26.0% | 4.5% | 4.1% | -93.5*
N#Cc1c(-c2ccccc2)nc(SCC(=O)Nc2nnc(C(F)(F)F)s2)[nH]c1=O | 17.8µM* | 1.3% | ? | ? | 3.0% | 22.0
CCOc1ccc(C(=O)Nc2cccc(C(=O)OCc3cc(=O)n4cc(C)sc4n3)c2)cc1 | 26.7% | . | . | . | . | -13.4
Cc1ccc2c(c1)c1c(n2CC(O)CN2CCCCC2C)CCCC1 (centres undefined) | -4.2% | 8.8% | -51.1% | 7.4% | -1.8% | -91.9*
COc1ccc(/C=C/CN2CCCC(CO)(Cc3cccc(Cl)c3)C2)cc1 (centres undefined) | -2.0% | 1.8% | -61.0% | ? | -2.8% | -69.3*
O=C(CNS(=O)(=O)c1ccc2ccccc2c1)OCC(=O)c1ccc(Br)s1 | 25.4% | 14.4% | -3.9% | 8.91µM* | 0.7% | -8.7
O=C(C(Br)=Cc1ccccc1)c1ccccc1 | . | -8.0% | -53.1% | 16.8% | -0.8% | -91.3*
COc1cc2c(cc1NC(=O)COC(=O)CNS(=O)(=O)c1ccc(C)cc1)oc1ccccc12 | -1.6% | ? | -0.7% | -6.1% | -21.5% | -10.8
Cc1ccc2nc(N(CCCN(C)C)C(=O)c3ccc(S(=O)(=O)N4CCc5ccccc5C4)cc3)sc2c1 | 0.3% | -2.5% | -59.7% | 1.4%[15.4 µM] | -14.2% | -64.6*
O=C(NCc1cccnc1)c1cc(C(=O)C2CC2)c[nH]1 | 0.9% | 11.2µM* | 10.2% | 1.0%[15.4 µM] | 0.6% | -9.9
Cc1ccc(CC(CC(=O)O)C(=O)Nc2ccc(Cl)cc2)cc1 (centres undefined) | 1.3% | 0.9% | 7.6% | -24.6% | -1.0% | 2.5
Cc1ccc(NC(=O)N2CCc3c([nH]c4ccccc34)C2c2ccccc2F)c(Cl)c1 (centres undefined) | 1.6% | . | . | . | . | ?
COc1ccc(CCC(=O)NCc2ccc3c(c2)CCN3C(=O)c2ccc(Cl)cc2)cc1 | 5.8% | . | . | . | . | 11.4
CCOC(=O)N1CCN(C(=O)c2cc(COc3ccc4ncccc4c3)on2)CC1 | -1.1% | ? | -49.7% | -13.8% | 2.7% | 1.1
CCCn1c(/C=C/c2cc[n+](C)cc2)nc2ccccc21 | 20µM* | 12.1% | -14.0% | ? | 291.6% | 16.0
O=c1[nH]c(=O)n(Cc2ccco2)c2c1C(C(F)(F)F)(C(F)(F)F)N=C(c1ccc(F)cc1)N2 | 1.7% | ? | 0.0% | -6.1% | 2.5% | 5.5

From PubChem
